Data: PubChem BioAssay (NCATS)
“And” between values parts separate entries of the source, which are not always exact repeats. Equal values may be shown once. Records with an inconclusive call do not appear. The source made the active and inactive calls. Unless noted, calls follow the shape of the dose curve; as a rule, active = well fitted curve in the direction sought with a large enough effect; inconclusive = small, poorly fitted or top-dose-only effect, or another doubt; inactive = no such curve, though single readings can be large; an effect the other way counts as inactive or inconclusive. Where a SMILES comes first, the peptide text is derived from it. [ ]: non-standard residue; d: D form. pGlu = O=C1CC[C@@H](C(=O)O)N1; Thz = O=C(O)[C@@H]1CSCN1

What was measured:
NIH3T3 = assay: qHTS assay to identify novel small-molecules to repurpose for Merkel cell carcinoma treatment (AID 1296009); conditions: MCC and control cell lines, CellTiter-Glo viability, 72 h; at 44.8 µM (top of the series) unless noted; also: nearly all actives have a fitted effect of over 60% in size
How it was run: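 Cells were treated for 72 hr at 37 degree celsius with compounds in 8- or 11-point dose response. Viability was read by CellTiter-Glo luminescence, normalized to no-cell (cytotoxicity) and DMSO controls.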

C33A = assay: Primary qHTS to identify gynecologic anti-cancer compounds using libraries of approved drugs and bioactive compounds (AID 1345084); conditions: Gynecologic cancer cell panel viability, ATPlite luminescence, 48 h; series mostly up to 57.5 µM; also: nearly all actives have a fitted effect of over 55% in size; also: potency is read from the fitted curve at half-maximal effect
How it was run: (§1)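 ATP-based viability (ATPlite), 1,000 cells/well, 16 h pre-incubation, 48 h compound at 37 C, 5% CO2, 15 min RT before read.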

CASKI = assay: as above; conditions: Gynecologic cancer cell panel viability, ATPlite luminescence, 48 h; series mostly up to 57.5 µM
How it was run: as §1

Es-2 = assay: as above; conditions: Gynecologic cancer cell panel viability, ATPlite luminescence, 48 h; series mostly up to 57.5 µM
How it was run: as §1

HeLa = assay: as above; conditions: Gynecologic cancer cell panel viability, ATPlite luminescence, 48 h; series mostly up to 57.5 µM
How it was run: as §1

Hek293T = assay: as above; conditions: Gynecologic cancer cell panel viability, ATPlite luminescence, 48 h, control line for the selectivity index; series mostly up to 57.5 µM
How it was run: as §1

JEG-3 = assay: as above; conditions: Gynecologic cancer cell panel viability, ATPlite luminescence, 48 h; series mostly up to 57.5 µM
How it was run: as §1

OV90 = assay: as above; conditions: Gynecologic cancer cell panel viability, ATPlite luminescence, 48 h; series mostly up to 57.5 µM
How it was run: as §1

PA-1 = assay: as above; conditions: Gynecologic cancer cell panel viability, ATPlite luminescence, 48 h; series mostly up to 57.5 µM
How it was run: as §1

SKOV3 = assay: as above; conditions: Gynecologic cancer cell panel viability, ATPlite luminescence, 48 h; series mostly up to 57.5 µM
How it was run: as §1

Tov-21-G = assay: as above; conditions: Gynecologic cancer cell panel viability, ATPlite luminescence, 48 h; series mostly up to 57.5 µM
How it was run: as §1

Tov112D = assay: as above; conditions: Gynecologic cancer cell panel viability, ATPlite luminescence, 48 h; series mostly up to 57.5 µM
How it was run: as §1

[1] = Drug repurposing screens with cells derived from glioblastoma tumor samples (AID 1345199); conditions: GBM patient neurospheres viability, ATP luminescence, 48 h; also: nearly all actives have a fitted effect of over 40% in size; also: potency is read from the fitted curve at half-maximal effect; as to activity, negative = cell killing: % is scaled to controls: 0 for no effect and ±100 for the full control effect
How it was run: (§2)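 Four patient lines of CD133+ GBM neurospheres were screened at several concentrations; hits were retested in those lines plus three slower-growing GBM lines, using 48-hour treatment and ATP-based viability.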

astro = assay: as above; conditions: viability, ATP luminescence, 48 h; series mostly up to 45.9 µM
How it was run: as §2

CAOV3 = assay: Primary qHTS to identify gynecologic anti-cancer compounds using libraries of approved drugs and bioactive compounds (AID 1345084); conditions: Gynecologic cancer cell panel viability, ATPlite luminescence, 48 h; series mostly up to 57.5 µM; also: nearly all actives have a fitted effect of over 55% in size; also: potency is read from the fitted curve at half-maximal effect
How it was run: as §1

[2] = molecular target: Nuclear receptor subfamily 1 group I member 2 (Rattus norvegicus) (UniProt Q9R1A7); assay: qHTS assay for small molecule activators of the rat pregnane X receptor (rPXR) signaling pathway (AID 651751; call rule not given here; also: 0% is about no effect); conditions: rPXR reporter cells, luciferase (One-Glo), 24 h
[3] = at 45.9 µM (top of the series), tumour line B
[4] = at 45.9 µM (top of the series), tumour line D
[5] = at 46.1 µM (top of the series), tumour line C

Nuclear receptor subfamily 1 group I member 2 (Rattus norvegicus), sequence (Q9R1A7 whole entry, looked up): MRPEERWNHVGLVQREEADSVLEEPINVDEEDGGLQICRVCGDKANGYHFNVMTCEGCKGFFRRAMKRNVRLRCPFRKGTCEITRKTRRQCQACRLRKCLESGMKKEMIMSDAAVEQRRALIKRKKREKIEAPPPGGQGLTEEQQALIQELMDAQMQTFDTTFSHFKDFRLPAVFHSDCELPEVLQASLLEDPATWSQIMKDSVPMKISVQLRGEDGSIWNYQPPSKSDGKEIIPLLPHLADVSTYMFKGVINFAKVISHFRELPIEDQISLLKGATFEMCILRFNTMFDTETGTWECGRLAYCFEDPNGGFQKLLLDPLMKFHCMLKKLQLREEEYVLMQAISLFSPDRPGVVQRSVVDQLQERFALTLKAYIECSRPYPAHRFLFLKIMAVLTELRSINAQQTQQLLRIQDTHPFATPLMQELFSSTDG

O=C1CC[C@@H](C(=O)N2CSC[C@H]2C(=O)O)N1 ([pGlu]-[Thz]-OH)
inactive: outcome (NIH3T3) | Potency (C33A) | Potency (CASKI) | Potency (Es-2) | Potency (HeLa) | Potency (Hek293T) | Potency (JEG-3) | Potency (OV90) | Potency (PA-1) | Potency (SKOV3) | Potency (Tov-21-G) | Potency (Tov112D) | activity, negative = cell killing [1, 3] -16.5% | activity, negative = cell killing [1, 4] -0.509% | activity, negative = cell killing ([1]; at 46 µM (top of the series), tumour line A) -28.4% | activity, negative = cell killing [1, 5] -18.5% | Potency (astro)

Fc1ccc2[nH]c(CN3CCN(c4ccccn4)CC3)cc2c1
inactive: Potency (C33A) | Potency (CAOV3) | Potency (CASKI) | Potency (Es-2) | Potency (HeLa) | Potency (Hek293T) | Potency (JEG-3) | Potency (OV90) | Potency (PA-1) | Potency (SKOV3) | Potency (Tov-21-G) | Potency (Tov112D)

CS(=O)(=O)c1ccc(-n2nc(C(F)(F)F)cc2-c2ccc(F)cc2)cc1
inactive: Potency (C33A) | Potency (CAOV3) | Potency (CASKI) | Potency (Es-2) | Potency (HeLa) | Potency (Hek293T) | Potency (JEG-3) | Potency (OV90) | Potency (PA-1) | Potency (SKOV3) | Potency (Tov-21-G) | Potency (Tov112D)

S=c1[nH]c2ccccc2s1
inactive: Potency (C33A) | Potency (CASKI) | Potency (Es-2) | Potency (HeLa) | Potency (Hek293T) | Potency (JEG-3) | Potency (OV90) | Potency (PA-1) | Potency (Tov-21-G) | Potency (Tov112D) | activity, negative = cell killing [1, 3] -16.2% | activity, negative = cell killing [1, 5] -8.66% | max response [2] 4.63% and 1.9%
active: Potency ([1]; tumour line A) 39.8 µM

NS(=O)(=O)c1ccc(-n2nc(C(F)(F)F)cc2-c2ccc(Cl)cc2)cc1
inactive: Potency (C33A) | Potency (CAOV3) | Potency (CASKI) | Potency (Es-2) | Potency (HeLa) | Potency (Hek293T) | Potency (JEG-3) | Potency (OV90) | Potency (PA-1) | Potency (SKOV3) | Potency (Tov-21-G) | Potency (Tov112D)

C#C[C@]1(O)CC[C@H]2[C@@H]3CCc4cc(O)ccc4[C@H]3CC[C@@]21C
active: Potency (SKOV3) 35.5 µM | Potency ([1]; tumour line A) 12.6 µM
inactive: Potency (C33A) | Potency (CASKI) | Potency (Es-2) | Potency (Hek293T) | activity, negative = cell killing [1, 3] -15.9% | activity, negative = cell killing [1, 5] 2.3%

CC1(C)[C@@H](O)CC[C@]2(C)[C@H]3C(=O)C=C4[C@@H]5C[C@@](C)(C(=O)O)CC[C@]5(C)CC[C@@]4(C)[C@]3(C)CC[C@@H]12
active: Potency (SKOV3) 3.16 µM
inactive: Potency (C33A) | Potency (CAOV3) | Potency (CASKI) | Potency (Es-2) | Potency (HeLa) | Potency (Hek293T) | Potency (JEG-3) | Potency (OV90) | Potency (PA-1) | Potency (Tov-21-G) | Potency (Tov112D) | activity, negative = cell killing [1, 3] -26.1% and -10.2% | activity, negative = cell killing [1, 4] 9.17% and -11.9% | activity, negative = cell killing [1, 5] -0.581% and -19.2%

COc1ccc(-c2cc(=S)ss2)cc1
inactive: outcome (NIH3T3) | Potency (C33A) | Potency (CASKI) | Potency (Es-2) | Potency (HeLa) | Potency (Hek293T) | Potency (JEG-3) | Potency (OV90) | Potency (PA-1) | Potency (SKOV3) | Potency (Tov-21-G) | Potency (Tov112D) | activity, negative = cell killing [1, 3] -21.5% | activity, negative = cell killing [1, 4] -22.3% | activity, negative = cell killing [1, 5] -27.4%
